In the library only some 1.8% were active in any assay of this set; here they are far more common.
LANA-H2B inh: blockers of LANA interaction with H2A/H2B – biochemical, FP readout, HTS, primary screen; inhibition, % (test concentration not listed); AID 2629, 2010; Protein LANA1 (Human herpesvirus 8 type P (isolate GK18)), Q9QR71; 320,000 tested, 0.6% active; cell-free LANA-H2A/H2B peptide, fluorescence polarization; in the data active means inhibition mostly above about 10%, no sharp cut-off; inactive means mostly below about 6.7%
PKD1 inh: inhibitors of human PKD1 kinase, biochemical, fluorescence polarization; Serine/threonine-protein kinase D1 (Homo sapiens), Q15139; PKD1 kinase fluorescence polarization assay; inhibition, % (concentration not given with the values); 200,000 tested, 0.056% active; AID 797, 2007
HDAC3 inhib: HDAC3 deacetylase inhibitors, primary screen, biochemical, fluorescence, cell-free homogeneous; recombinant HDAC3, fluorogenic peptide/trypsin coupled; Histone deacetylase 3 (Homo sapiens), O15379; 320,000 tested, 0.15% active; inhibition, % at 8.3 µM; in the data active means inhibition above about 26%, passing the limit was not always enough; inconclusive means no clear call, values can overlap the other calls
Target sequence (O15379 whole entry, looked up): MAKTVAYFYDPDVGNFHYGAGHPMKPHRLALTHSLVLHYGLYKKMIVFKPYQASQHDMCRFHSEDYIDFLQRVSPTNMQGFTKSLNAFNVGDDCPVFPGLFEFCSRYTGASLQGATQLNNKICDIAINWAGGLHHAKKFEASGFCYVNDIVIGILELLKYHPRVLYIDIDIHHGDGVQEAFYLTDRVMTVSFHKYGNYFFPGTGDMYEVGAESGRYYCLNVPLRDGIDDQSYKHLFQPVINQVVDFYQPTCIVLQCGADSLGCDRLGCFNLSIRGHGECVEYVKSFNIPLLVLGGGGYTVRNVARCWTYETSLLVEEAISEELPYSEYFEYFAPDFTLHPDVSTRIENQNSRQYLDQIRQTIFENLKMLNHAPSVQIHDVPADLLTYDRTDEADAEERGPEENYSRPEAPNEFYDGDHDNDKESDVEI
GRK2 aptamer HTS: compounds blocking aptamer binding on GRK2 – biochemical, human GRK2, bead flow cytometry, HTS, primary screen | FAM-aptamer displacement from GRK2 | inhibition of aptamer binding, % at 10 µM | 330,000 tested, 0.59% active;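 active means inhibition of aptamer binding above 40%, roughly 3 SD of noise, on plates passing a quality check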;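 further: median bead fluorescence of bound FAM aptamer so fluorescent compounds give negative values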
DSG3 Ab inh: inhibitors of pemphigus antibody binding to DSG3, primary screen, biochemical, bead-based, flow cytometry, scFv-GFP | Desmoglein-3 (Homo sapiens), P32926 | AID 588358, 2011 | 310,000 tested, 0.48% active | binding (percent of control), % at 10 µM | DSG3-coupled beads, scFv-anti-DSG3-GFP binding; active compounds read low;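 active means binding more than 3 SD below its plate's average and above zero; inconclusive means below that plate limit but binding exactly zero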;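 further: hits lower antibody fragment binding to DSG3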
VLA-4 inh: inhibition in human VLA-4 binding assay, primary screen, VLA-4 allosteric modulator project, MLPCN library, flow cytometry, VLA-4 expressing cells; Integrin alpha-4 (Homo sapiens), P13612; ligand binding flow cytometry; inhibition, % (about 7 µM as worked out from the volumes in the protocol); 330,000 tested, 0.2% active
GRK2 inh confirm: GRK2 aptamer-displacing inhibitors, retest, confirmation, biochemical, cherry pick 1, bead flow cytometry; shares compounds with GRK2 aptamer HTS; bead-bound GRK2, FAM-aptamer displacement; aptamer displacement, % at 10 µM; 2,000 tested, 4% active; AID 504451, 2011;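 active means aptamer displacement above 40%, near three times the noise of non-fluorescent compounds, on plates passing quality checks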;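 further: negative values mostly reflect intrinsic compound fluorescence rather than true enhancement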
Aptamer quench 1: counter-screen for GRK2 aptamer inhibitors: fluorescent aptamer quenchers | shares compounds with GRK2 aptamer HTS | Fluorescent RNA aptamer beads, quenching, flow cytometry; active compounds read high | fluorescence change (kMESF span), kMESF (concentration not given with the values) | 110 tested, under 10 active;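 active means compounds whose bead fluorescence drops by more than 37 kMESF across the dose range, marking them as dye quenchers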
Aptamer quench SP: counter-screen for GRK2 aptamer inhibitors: fluorescent aptamer quenchers; shares compounds with GRK2 aptamer HTS; Carboxyfluorescein RNA aptamer on beads, flow cytometry quenching; active compounds read low; fluorescence response (% of DMSO), % at 10 µM; 2,000 tested, under 10 active;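 active means compounds that quench the bead-bound fluorescent RNA probe, cutting fluorescence to under half of the solvent control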;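 further: counterscreen run without GRK2 so only probe quenching by compound is measured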
Starred values were filed as active, the others as inactive; ? = inconclusive; · = no result shown. Unless noted, no stated cut-off is given here; in the data, active means inhibition above about 50%; inactive means the rest.

SMILES | LANA-H2B inh | PKD1 inh | HDAC3 inhib | GRK2 aptamer HTS | DSG3 Ab inh | VLA-4 inh | GRK2 inh confirm | Aptamer quench SP | others
Cc1cccc(C(=O)n2c(=S)nc3ccccn32)c1 | -1 | 1 | 6 | 49* | 122 | 2 | -15 | 97
CCN1CCN(CCCNC(=O)CNC(=O)c2nn(-c3ccc(OC)cc3OC)c(=O)c3ccccc23)CC1 | 1 | · | 1 | 6 | · | -2 | · | ·
CCOC(=O)c1[nH]ncc1CN1CCCC(C(=O)c2ccc(C(C)(C)C)cc2)C1 (stereo unspecified) | -6 | -9 | 9 | 3 | 100 | 4 | · | ·
O=C(CCc1ccccc1)Nc1nc2n(n1)C(c1ccc(Cl)cc1)CC(=O)N2 (stereo unspecified) | 6 | 9 | -6 | 100* | 99 | 4 | -3 | 95
CCCNc1nc2c(c(=O)[nH]c(=O)n2C)n1CCOc1ccccc1 | 2 | · | 0 | 0 | 103 | 38 | · | ·
O=C(O)c1ccc2c(c1)C(=O)/C(=C\c1ccco1)C2=O | 4 | 3 | 5 | 58* | 86 | 1 | -4 | 94
CC1(C)N=C(SCC(=O)Nc2ccc(Cl)cc2)C(c2ccc(Cl)cc2)=N1 | -1 | -9 | 12 | 33 | 104 | 27 | -3 | 95
O=C(Cc1ccc(Br)cc1)Nc1ccc(S(=O)(=O)Nc2ncccn2)cc1 | 3 | · | -3 | 1 | 114 | -6 | · | ·
Cc1[nH]c(=O)[nH]c(=O)c1S(=O)(=O)Nc1ccc(F)c(Cl)c1 | 2 | · | 2 | 47* | 107 | 1 | -3 | 125
CCCc1ccc(OCc2ccc(C(=O)N3CCN(c4ccccn4)CC3)o2)c(OC)c1 | 0 | 2 | -9 | 47* | 128 | 9 | 2 | 96
COc1ccc(C(=O)NCC(=O)N/N=C/c2cn(C)c3ccccc23)cc1OC | 2 | · | 5 | 4 | 142 | -12 | · | ·
O=C(Nc1ccc(S(=O)(=O)Nc2nccs2)cc1)c1cc(-c2ccccc2Cl)nc2ccccc12 | -1 | 2 | 10 | 1 | 98 | -7 | 2 | 108
COc1cc(SSc2cc(OC)cc([N+](=O)[O-])c2N)c(N)c([N+](=O)[O-])c1 | -1 | · | · | 87* | 101 | -4 | -14 | 95
COc1ccc(CCNC(=S)NCc2ccc(Cl)c(Cl)c2)cc1OC | -5 | -5 | -7 | 2 | 102 | 8 | · | ·
Cc1oc(-c2cccc(Cl)c2)nc1CN1CCCC(C(=O)NCc2ccco2)C1 (stereo unspecified) | 0 | -4 | -3 | 0 | 99 | -10 | 1 | 101
Cc1cccc(NC(=O)CCS(=O)(=O)c2ccccc2)n1 | -5 | · | 0 | 6 | · | 8 | 3 | 97
Cc1ccc(S(=O)(=O)N2CCOCC2)cc1C(=O)NC1=NCCS1 | 4 | · | -8 | 2 | · | -15 | · | ·
CCC(=O)Nc1ccc(C(=O)COC(=O)Cc2ccsc2)cc1 | 18* | · | -4 | 48* | 105 | -5 | -5 | 98
COc1ccc(-c2cc(C(=O)Nc3cc(Br)ccc3O)no2)cc1 | -3 | · | 2 | 0 | 89 | -10 | · | ·
O=C(NCc1ccc2c(c1)OCO2)c1cc2ncc(Br)cn2n1 | 0 | -10 | 3 | 39 | 79 | 8 | 4 | 97
COc1ccc(S(=O)(=O)N(C)c2ccc(C(=O)Nc3ccccc3C(=O)N3CCOCC3)cc2)cc1OC | -5 | · | -11 | 0 | · | 2 | · | ·
CCc1nnc(NC(=O)CCC(=O)N2CCN(c3cc(Cl)ccc3C)CC2)s1 | -3 | · | 9 | 1 | 102 | 5 | · | ·
CC(=O)c1cccc(NCC(=O)N2CCN(S(=O)(=O)c3ccccc3)CC2)c1 | 4 | · | 3 | 0 | · | -12 | · | ·
CC(OC(=O)c1cccc(-n2cnnn2)c1)C(=O)Nc1ccc(F)cc1Cl (stereo unspecified) | -3 | · | -8 | 1 | 101 | -8 | · | ·
Cc1ccc(NC(=O)CN(C)c2ccc(S(=O)(=O)N3CCCC3)cn2)cc1 | -1 | -2 | 5 | 67* | 102 | 15 | -2 | 99
SMILES | LANA-H2B inh | PKD1 inh | HDAC3 inhib | GRK2 aptamer HTS | DSG3 Ab inh | VLA-4 inh | GRK2 inh confirm | Aptamer quench SP | others
O=c1[nH]c2ccccc2nc1/C=C/c1ccccc1 | 4 | -1 | 4 | 52* | 104 | -9 | 2 | 100
O=C(NCC(c1ccco1)N1CCCC1)c1cc2ccccc2s1 (stereo unspecified) | 3 | · | 4 | 0 | · | 3 | · | ·
O=C(Nc1ccccc1)C(=O)Nc1ccccn1 | 5 | -3 | -3 | 47* | 98 | 9 | 0 | 92
CCOC(=O)N1CCN(S(=O)(=O)c2cc(Br)cc3c2N(C(=O)CC)CC3)CC1 | 1 | -12 | -3 | 0 | 106 | 1 | · | ·
O=C(Nc1cccnc1)c1c(O)c2cccc3c2n(c1=O)CC3 | 2 | 0 | 2 | 65* | 97 | 3 | -63 | 111
Cc1cc(NC(=O)CSc2nc(-c3cccs3)cc(C(F)(F)F)n2)no1 | 5 | -8 | -1 | 45* | 100 | 1 | 1 | 92
Cc1cccc(-c2ccc3c(c2)C2CC3CCN2C)c1 (stereo unspecified) | · | · | · | · | 100 | · | · | ·
CCOc1ccc(C(=O)Nc2ccc(N3CCN(C)CC3)cc2)cc1[N+](=O)[O-] | 0 | 5 | -5 | 2 | 82 | 10 | · | ·
CCCCn1c(N)c(N(CCOC)C(=O)CCS(=O)(=O)c2ccc(Cl)cc2)c(=O)[nH]c1=O | 8 | · | -5 | 0 | ? | 1 | · | ·
CCS(=O)(=O)Nc1cc2c3c(c1)CCN3C(=O)CC2 | 13 | · | 0 | 45* | ? | -4 | 5 | 102
O=C(NC1CCCCC1)N1CCN(CCc2ccccc2)CC1 | -6 | -11 | 1 | 70* | 101 | 3 | -2 | 101
Cc1ccc(S(=O)(=O)N2CCCC2C(=O)NCc2ccncc2)cc1 (stereo unspecified) | -1 | · | -2 | 2 | 92 | -7 | · | ·
COc1ccc(CNS(=O)(=O)CCNCCc2ccccc2)cc1 | · | · | · | · | 100 | · | · | ·

Compound activity deposited in PubChem by several laboratories.
